Assay results as given in PubChem BioAssay (NCI).
The panel holds about 83,000 compounds, 20% with a hit somewhere; the sample as a whole holds those more often.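 Note: values are percent growth. 100 is the growth of untreated cells, values between 100 and 0 indicate rising inhibition; between -100 and 0 indicates cell death.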 Values without a mark were called inactive. Activity calls are given as the source filed them. The calls were made as follows: active = growth percent below 10; inactive = the rest.

These compounds were tested on KM12 colon (assay: NCI-60 one-dose screen, 48 h (100 = growth as untreated, 0 = no growth, -100 = all killed)). Conditions: 10 µM.

Structure (SMILES) | growth
CCN1CCN(Cc2ccc(C(=O)Nc3cccc(-c4cn(-c5ccc6oc(=O)ccc6c5)nn4)c3)cc2C(F)(F)F)CC1 | -100% (active)
COc1cc2oc(-c3cccc(C(=O)Nc4ccc(Cl)cc4)c3)cc(=O)c2c(OCCNC(=O)CNC(=O)OC(C)(C)C)c1OC | 48.6%
O=C(NO)c1ccc(CN2CCN(c3nc(-c4ccccc4)c4ccccc4n3)CC2)cc1 | 18.7%
COC[C@@H](CC(C)C)N=C1NC(=O)/C(=C/c2ccc3ncsc3c2)N1 | 21%
O=C(/C=C/Nc1ccc(F)cc1F)c1ccc2c(c1)Nc1ccccc1S2 | 51.6%
COc1ccc(-c2cc(C(=O)N=Nc3c(O)[nH]c4ccc(F)cc34)c3ccccc3n2)cc1 | 81.3%
COc1cc(C2CC(c3ccccc3)=Nc3c(N)nc(N)nc3N2)ccc1Oc1nc(Nc2ccc(F)cc2)nc(N(C)C)n1 (stereo not drawn) | 31.6%
COc1ccc(-c2cc(C(=O)N=Nc3c(O)[nH]c4ccccc34)c3ccccc3n2)cc1 | -11.1% (active)
Cc1ccc(CSc2nc(Cl)c(C#N)c(-c3ccc(F)cc3)n2)cc1 | 72.2%
O=C(Nc1ccc(I)cc1)Nc1nc2ccc([N+](=O)[O-])cc2s1 | -93.3% (active)
O=C(Nc1nc2ccccc2s1)c1ccc(Br)cc1 | 72.4%
O=c1oc2ccccc2cc1-c1csc(N=Nc2c(O)[nH]c3ccc(Br)cc23)n1 | 99.9%
COc1cccc(-c2ccc(/C=N/NC(=O)c3[nH]c4ccc(Br)cc4c3-c3ccccc3)o2)c1 | 10.8%
